Measured values published in PubChem BioAssay AID624262 (National Center for Advancing Translational Sciences (NCATS), 2012).
The other results are listed elsewhere or left out. Inconclusive results are not listed. Activity calls are given as the source filed them. Calls come from the whole dose curve; as a rule, active = well fitted curve in the direction sought with a large enough effect; inconclusive = small, poorly fitted or top-dose-only effect, or another doubt; inactive = no such curve, though single readings can be large or run the other way.

Experiment: qHTS for Inhibitors of Glutaminase (GLS): Hit Confirmation in HRP Counterscreen
Details: HRP/glutamate oxidase coupled Amplex Red fluorescence counterscreen; series mostly up to 46.1 µM; activity change, negative = inhibition: at the top concentration
From the text: Glutaminase (GLS) catalyzes the hydrolysis of glutamine into glutamate and ammonia. It plays a critical role in glutaminolysis, which is an important energy source for proliferating cells. It was shown that c-Myc, an oncogenic transcription factor known to regulate microRNAs and to stimulate cell proliferation, increases glutamine metabolism by stimulating the expression of GLS via direct suppression of miR23a and miR23b. […] GLS is also thought to play a pathogenic role on HAD using a human HIV-1 infected macrophage system. […] GLS inhibition limits glutamate release and provides neuroprotection against HIV-1 infected macrophages. […] The overall goal of this project is to identify small molecule inhibitors of GLS through quantitative high throughput screening (qHTS) of the MLSMR. A validated potent and selective inhibitor can be used as a tool molecule to further study the pharmacology of its target as well as explore its potential therapeutic application in cancer and inflammatory neurological disorders, such as HIV1-associated dementia (HAD) and multiple sclerosis. […]
3 uL of buffer are dispensed into black 1536-well plates and then 23 nL of compounds are transferred into the wells using a pin tool. […] The plate is quickly centrifuged before an initial read on the ViewLux is obtained. After a 30 min incubation at RT the plate is once again read on the ViewLux.

Structure (SMILES) | activity change, negative = inhibition
CCN1C(=O)c2cccc3c(S(=O)(=O)Nc4ccccc4O)ccc1c23 | -2.22% (inactive)
COc1cc(OC)c(S(=O)(=O)Nc2ccccc2C(=O)O)cc1S(=O)(=O)Nc1ccccc1C(=O)O | -3.19% (inactive)
